Compounds with a hit are over-represented: about 2.4% of the library has one in this group of screens.
POLK inh – blocks human DNA polymerase kappa activity. Q9UBT6. purified Pol kappa, fluorescent DNA synthesis assay, 10 min. Potency, µM (series often up to 107 µM), for inactives: top-dose activity, negative = inhibition, actives largely listed as inhibitors. hit rate 0.53% among 400,000; note: % is set by controls: 0 for no effect and ±100 for the full control effect
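Kinetic fluorescence readout at 0 and 10 min followed reaction start with substrate at 50 nM final. Beforehand, enzyme (10 nM Pol kappa) stood 15 min with compound at room temperature; buffer-only wells were negative controls.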
Pol eta inh – DNA polymerase eta (human) inhibition; Q9Y253; recombinant Pol eta, fluorescent DNA replication assay; Potency, µM (top dose mostly 114 µM), without a hit: at the top dose activity change, negative = inhibition, hits mostly inhibitors; hit rate 1.2% among 390,000; AID 588591; note: % is set by controls: 0 for no effect and ±100 for the full control effect
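Pol eta (10 nM) was preincubated with compounds for 15 min at room temperature, after which fluorescent replication substrate (50 nM final) was added to start the reaction. Fluorescence was read kinetically at 0 and 10 min.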
FEN1 inh-1 – human FEN1 inhibition | Potency, µM (highest dose often 114 µM), for inactives: top-dose activity change, negative = inhibition, actives largely listed as inhibitors | hit rate 0.35% among 390,000 | Recombinant FEN1 flap cleavage, fluorescence, 15 min; note: % is set by controls: 0 for no effect and ±100 for the full control effect; nearly all actives have a fitted effect of over 65% in size
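Recombinant FEN1 (10 nM) was preincubated with pin-transferred compounds for 15 min at room temperature, then flap DNA substrate (50 nM final) was added. Plates were read at 0 and 15 min, and normalized concentration–response data were fitted to a four-parameter Hill equation.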
Pol iota inh – blocks human DNA polymerase iota activity. AID 588590. Potency, µM (top dose mostly 115 µM), for inactives: at the highest dose activity, negative = inhibition, hits mostly inhibitors. hit rate 1% among 390,000. Q9UNA4. Pol iota fluorescent replication assay, 10 min
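Fluorescent replication assay read twice, at 0 min and 10 min after adding 50 nM (final) substrate. Enzyme (10 nM) and compounds were first incubated 15 min at room temperature; enzyme-free buffer wells were negative controls.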
WRN inhibitor – inhibitors of human WRN helicase | AID 651768 | hit rate 0.46% among 360,000 | Potency, µM (titrated, usually from 114 µM), for the others: at the highest dose activity change, negative = inhibition, usual class: inhibitors | WRN helicase unwinding, fluorescent forked duplex, kinetic | Q14191; note: % is set by controls: 0 for no effect and ±100 for the full control effect; nearly all actives have a fitted effect of over 55% in size
Target sequence (Q14191 whole entry, looked up): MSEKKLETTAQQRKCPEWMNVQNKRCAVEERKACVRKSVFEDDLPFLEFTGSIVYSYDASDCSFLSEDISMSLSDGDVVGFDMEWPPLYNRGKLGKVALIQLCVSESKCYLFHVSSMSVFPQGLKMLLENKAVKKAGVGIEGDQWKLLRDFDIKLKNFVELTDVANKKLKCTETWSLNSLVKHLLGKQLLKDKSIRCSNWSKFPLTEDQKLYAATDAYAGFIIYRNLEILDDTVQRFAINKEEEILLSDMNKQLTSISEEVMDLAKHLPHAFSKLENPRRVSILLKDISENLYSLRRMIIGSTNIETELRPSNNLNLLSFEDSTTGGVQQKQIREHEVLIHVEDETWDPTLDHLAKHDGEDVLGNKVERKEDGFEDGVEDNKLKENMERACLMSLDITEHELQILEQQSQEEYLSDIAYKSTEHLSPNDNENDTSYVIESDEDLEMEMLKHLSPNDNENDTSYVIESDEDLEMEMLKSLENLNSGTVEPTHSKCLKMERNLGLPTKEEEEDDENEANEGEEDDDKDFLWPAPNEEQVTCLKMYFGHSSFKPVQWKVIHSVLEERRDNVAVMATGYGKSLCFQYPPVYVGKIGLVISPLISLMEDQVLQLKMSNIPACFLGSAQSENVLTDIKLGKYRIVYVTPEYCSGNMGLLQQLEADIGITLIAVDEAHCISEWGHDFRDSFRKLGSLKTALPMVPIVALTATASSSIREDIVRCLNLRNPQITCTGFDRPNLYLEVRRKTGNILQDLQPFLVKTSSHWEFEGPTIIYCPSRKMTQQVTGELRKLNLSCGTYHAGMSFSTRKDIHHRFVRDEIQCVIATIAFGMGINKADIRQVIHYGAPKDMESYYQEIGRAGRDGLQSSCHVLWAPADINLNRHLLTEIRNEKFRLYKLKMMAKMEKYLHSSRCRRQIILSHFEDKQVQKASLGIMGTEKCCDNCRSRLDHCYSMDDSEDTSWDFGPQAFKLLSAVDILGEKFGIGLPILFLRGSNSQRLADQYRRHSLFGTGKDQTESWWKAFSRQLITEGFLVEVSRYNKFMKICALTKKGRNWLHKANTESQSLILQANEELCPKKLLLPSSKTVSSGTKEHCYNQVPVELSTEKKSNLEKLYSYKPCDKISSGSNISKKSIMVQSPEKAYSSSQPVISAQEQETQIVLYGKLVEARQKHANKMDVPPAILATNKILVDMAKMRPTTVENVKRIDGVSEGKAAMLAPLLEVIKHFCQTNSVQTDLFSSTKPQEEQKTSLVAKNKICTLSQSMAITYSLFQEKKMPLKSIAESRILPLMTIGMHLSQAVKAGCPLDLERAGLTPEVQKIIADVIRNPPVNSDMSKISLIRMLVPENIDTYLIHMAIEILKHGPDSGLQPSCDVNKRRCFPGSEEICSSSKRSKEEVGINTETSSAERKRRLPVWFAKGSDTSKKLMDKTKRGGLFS
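Kinetic red-fluorescence monitoring (525/598 nm) tracks WRN helicase activity after 100 nM fluorophore-quencher forked duplex and 2 mM ATP are added to 20 nM enzyme pretreated 15 min at room temperature with compound.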
POLB inh – DNA polymerase beta (human) inhibition; Pol beta primer extension/strand displacement, fluorescence kinetic; Potency, µM (top dose mostly 114 µM), without a hit: at the top dose activity change, negative = inhibition, most hits filed as inhibitors; hit rate 1.3% among 340,000; AID 485314; note: % is set by controls: 0 for no effect and ±100 for the full control effect
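Values derive from four-parameter Hill fits of normalized kinetic data: reads at 0 and 10 min following addition of 50 nM substrate to 10 nM Pol beta preincubated 15 min with compound.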
FEN1 inh-2 – FEN1 inhibition, cherry-pick retest; FEN1 flap cleavage, TAMRA/BHQ2 fluorogenic DNA substrate; hit rate 79% among 880; shares compounds with FEN1 inh-1; Potency, µM, hits mostly inhibitors; note: nearly all actives have a fitted effect of over 60% in size
An asterisk follows results filed as active; ? = inconclusive; / = not tested or not shown; [ ] = dose if it differs, or a comment. Calls come from the whole dose curve; as a rule, active = well fitted curve in the direction sought with a large enough effect; inconclusive = small, poorly fitted or top-dose-only effect, or another doubt; inactive = no such curve, though single readings can be large; an effect the other way counts as inactive or inconclusive. Potency is the fitted concentration of half-maximal effect.

SMILES | POLK inh | Pol eta inh | FEN1 inh-1 | Pol iota inh | WRN inhibitor | POLB inh | FEN1 inh-2
CCN1CCN(c2cccc(Nc3nn4c(=O)c5ccccc5nc4s3)c2)CC1 | / | / | / | / | / | / | ?
COc1ccc(-c2ccc3ncnc(NCCc4cnc[nH]4)c3c2)cc1OC | / | / | / | / | / | / | 30*
O=C1CCCC2=C1C(c1cccs1)Nc1ccc3ncccc3c12 (configuration not stated) | -4% | -9% | 2% | 39% | -2% | ? | /
CN(CCCn1ccc(N)nc1=O)Cc1ccco1 | / | -17% | / | / | 2% | / | /
O=C(Nc1ccc2oc(-c3ccccc3)nc2c1)c1cc(-n2cnnc2)ccc1Cl | -9% | -24% | ? | 35µM* | -22%[57.1 µM] | ? | 48*
Cc1cccc(Cn2c(=O)n(CC3CCC(C(=O)N4CCC(C)CC4)CC3)c(=O)c3sccc32)c1 (configuration not stated) | 16% | -12% | 1% | -3% | / | 11% | /
Cc1nc(Nc2ccncc2)c2oc3ccccc3c2n1 | -8% | -2% | 45µM* | ? | 20%[57.1 µM] | ? | 43*
CN(c1ccc(C(=O)NCc2ccco2)cc1)S(C)(=O)=O | -21% | 11% | 5% | 10% | 2% | 0% | /
CC(C)CCOc1ccc(N)cc1 | -9%[60.1 µM] | / | / | / | / | / | /
CC(=O)Nc1sc2c(c1-c1nc3ccccc3o1)CCN(C(C)C)C2 | / | / | / | / | / | / | 30*
CC1Sc2ccc(S(=O)(=O)N3CCC(C(=O)Nc4ccc(Cl)cc4)CC3)cc2NC1=O (configuration not stated) | ? | ? | ? | ? | 79µM* | ? | 48*
O=C(O)c1ccc(-c2ccc(/C=N/Nc3ccc([N+](=O)[O-])cc3)o2)cc1 | -21% | 50µM* | -19% | -18% | ? | ? | 85*
Cc1c2ccncc2cc2c1[nH]c1ccccc12 | -35% | -21% | 18µM* | ? | 1%[11.6 µM] | / | 17*
O=C(c1cc(Br)c(Br)s1)N1CCOCC1 | -3% | -12% | -10% | 29% | 0% | / | /
COc1ccc(/C=C2\SC(=O)N(CC(=O)Nc3cccnc3)C2=O)cc1OC | 0% | -13% | 12% | 26% | 9% | 2% | /
COc1cc(/C=C2\C(=N)N3N=C(S(C)(=O)=O)SC3=NC2=O)cc(OC)c1OCCOc1cccc(C)c1 | -8% | ? | -8% | 93% | -33% | ? | /
S=c1[nH]nc(-c2cc(-c3ccccc3)n[nH]2)n1/N=C/c1c(Cl)cccc1Cl | ? | 79µM* | ? | 20µM* | ? | 14µM* | ?
Cc1cc(C)cc(NC(=O)Cn2c(=O)n(-c3cc(C)cc(C)c3)c(=O)c3oc4ccccc4c32)c1 | -7% | 2% | -8% | -1% | / | 31% | /
O=C(COC(=O)c1ccc([N+](=O)[O-])o1)NCCc1ccccc1 | -24% | 79µM* | ? | 45µM* | 0%[11.6 µM] | / | 9.5*
COc1cc(/C=C/c2cccc[n+]2C)ccc1OCC(=O)Nc1ccccc1C | 6% | 0% | 1% | 10% | -1% | -22% | /
O=C1C(=O)N(O)C2CCCCC2N1O (configuration not stated) | 0% | -21% | 18µM* | 43% | 12% | 17% | 24*
CCC(CC)C(=O)Nc1c(C(=O)N2CCN(c3ccccc3F)CC2)oc2ccccc12 | -17% | -13% | 3% | -12% | / | 14% | /
O=C(CCC(C(=O)c1ccccc1)c1ccccc1)c1ccccc1 (configuration not stated) | / | -14% | / | / | 1% | / | /
CN(C)CCN(C)Cc1c2ccccc2c(CN(C)CCN(C)C)c2ccccc12 | -11% | -12% | 50µM* | 66% | ? | -31% | ?
CC(NC(=O)COC(=O)c1ccc([N+](=O)[O-])o1)c1ccccc1 (configuration not stated) | -25% | 89µM* | ? | ? | 13% | / | 15*

Screens as filed in PubChem.
